Screening results (PubChem BioAssay)
TEAD-YAP block – TEAD-YAP interaction inhibition; hit rate 1.4% among 640,000; HEK-TIYL cells, TEAD-Gal4/YAP UAS-luciferase luminescence; inhibition, % at 9.12 µM; AID 1259422; in the data active means inhibition above about 32%
MITF primary – blocks human microphthalmia-associated transcription factor; O75030; AlphaScreen MITF homodimerization, bead proximity signal; inhibition, % at 2.6 µM; hit rate 0.91% among 650,000; AID 1259374; in the data active means inhibition above about 50%
FBW7 act – human FBW7 E3 ligase activation, primary screen | hit rate 0.13% among 650,000 | normalized activity (activation), % at 26.1 µM | AlphaScreen FBW7–phospho-cyclin E peptide binding, activator screen | AID 1259310 | Q969H0; in the data active means normalized activity above about 1.9%;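 further: purified mutant Fbw7 with reduced substrate affinity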
GPR151 ag – activators of human GPR151. Q8TDV0. PathHunter beta-arrestin GPR151 cells, luminescence. activation, % at 11.2 µM. hit rate 1% among 650,000; in the data active means activation above about 4.9%
Target sequence (Q8TDV0 whole entry, looked up): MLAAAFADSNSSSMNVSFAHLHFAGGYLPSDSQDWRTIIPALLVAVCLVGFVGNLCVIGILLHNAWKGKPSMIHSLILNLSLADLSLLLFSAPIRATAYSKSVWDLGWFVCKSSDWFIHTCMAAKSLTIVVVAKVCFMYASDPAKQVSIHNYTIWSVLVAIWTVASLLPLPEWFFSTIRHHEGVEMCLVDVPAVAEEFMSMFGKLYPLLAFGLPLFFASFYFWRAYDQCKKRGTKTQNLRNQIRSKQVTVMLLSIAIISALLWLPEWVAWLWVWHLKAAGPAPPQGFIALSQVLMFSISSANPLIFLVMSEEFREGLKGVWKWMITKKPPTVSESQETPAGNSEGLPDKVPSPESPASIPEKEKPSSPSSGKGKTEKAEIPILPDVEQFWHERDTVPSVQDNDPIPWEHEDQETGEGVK
GPR151 confirm – human GPR151 activation, confirmation screen; shares compounds with GPR151 ag; GPR151 PathHunter beta-arrestin cells, luminescence, 90 min; % of EA-reagent control over plate median; activation, % at 11.2 µM; 6,700 tested, under 10 active; AID 1508609;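 active means mean percent activation across replicates above the confirmation screen cutoff of 4.91%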
GPR119 ag – counter-screen for GPR151 activators: effect on human GPR119 | shares compounds with GPR151 ag | GPR119 PathHunter beta-arrestin cells, luminescence, 90 min; 0 = compound-well median, 100 = enzyme-acceptor control | activation, % at 11.2 µM | hit rate 0.3% among 6,700 | AID 1508611;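 active means mean percent activation in the counterscreen above 29.09%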;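 further: counterscreen on off-target GPR119 to flag nonselective hits from the GPR151 activator screen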
Large screens that a line does not name were inactive (follow-up assays come after a bar, where shown); ! = a repeat was not active. Rows were chosen to be rich in hits. Some 3.5% of all compounds tested hit in one or more screens of this group.

O=S(=O)(c1ccc(Cl)cc1)N1CCN(Cc2ccc(F)cc2)CC1	none
NC1=NC(=O)/C(=C\c2ccc(-c3cccc([N+](=O)[O-])c3)o2)S1	none
COc1cc(-c2nc3ccccc3c(=O)n2NC(=O)c2ccccc2C)cc(OC)c1OC	none
O=C(NCc1ccccc1)c1ccc(CN2CCC(Cc3ccccc3)CC2)cc1	none
CC(C)(C)NCC(=O)Nc1c2c(nc3c1CCC3)CCC2	none
Cc1c(-c2ccccc2)sc2nc[nH]c(=O)c12	GPR151 ag 12 | GPR151 confirm inactive | GPR119 ag inactive
CCC(Sc1nc2ccsc2c(=O)n1CCCC(=O)NCCc1ccc(S(N)(=O)=O)cc1)C(=O)Nc1cccc(C)c1 (stereo unspecified)	none
CC(C)C[C@H]1NC(=O)[C@H]2CN(CCc3ccccc3)CCN2C1=O	none
O=C(N/N=C/c1ccc([N+](=O)[O-])cc1)c1cccs1	none
Cc1cnc(Nc2nc3ccccc3n2C)nc1NCCN1CCOCC1	none
COc1ccc(-c2cc(C(F)(F)F)n3nc(C(=O)NCCc4ccccc4)cc3n2)cc1	GPR151 ag 13 | GPR151 confirm inactive | GPR119 ag inactive
NS(=O)(=O)c1ccc(CCNC(=O)CSc2nc(Nc3ccc4c(c3)OCO4)c3ccccc3n2)cc1	none
NCCCNc1c2c(nc3cc(-c4cccc(F)c4)nn13)CCC2	none
CCC1(C2CCN(Cc3ccoc3)CC2)NC(=O)N(CCc2ccc(OC)cc2)C1=O (stereo unspecified)	GPR151 ag 14 | GPR151 confirm inactive | GPR119 ag inactive
O=C(CN(Cc1ccc(F)cc1)S(=O)(=O)c1ccccc1)Nc1cccc([N+](=O)[O-])c1	GPR151 ag 5.1 | GPR151 confirm inactive | GPR119 ag inactive
C=CCc1cc(OC)ccc1OCCN1CCCCC1	none
CC1=C(C(=O)N2CCOCC2)C(c2ccc(Cl)cc2)NC(=S)N1 (stereo unspecified)	none
CC1=C(C(=O)OCc2ccccc2)C(c2ccc(O)cc2)C2=C(CC(c3ccccc3)CC2=O)N1 (stereo unspecified)	none
CC(C)Oc1cc(S(=O)(=O)N2CCCCC2)ccc1N	GPR151 ag 9.9 | GPR151 confirm inactive | GPR119 ag inactive
O=c1cc(-c2ccc3c(c2)OCCO3)oc2ccc([N+](=O)[O-])cc12	none
Cc1cc2nnc(SCC(=O)c3ccc(Cl)c(Cl)c3)n2c2ccccc12	none
Cc1ccc(N(CC(O)Cn2c3ccccc3c3ccccc32)S(=O)(=O)c2ccccc2)cc1 (stereo unspecified)	GPR151 ag 6.2 | GPR151 confirm inactive | GPR119 ag inactive
CCN1CCN(Cc2ccc(OC)c(OCc3ccccc3)c2)CC1	none
COc1ccccc1C(=O)NC(C)C1CCCO1 (stereo unspecified)	none
CC1(C)CC(=O)C2=C(C1)Nc1ccccc1NC2c1cccc(F)c1 (stereo unspecified)	none
COc1ccc(-c2cnc3ccc(NCc4ccco4)nn23)c(OC)c1	none
O=C(Cn1nc(-c2cccnc2)oc1=O)N1CCCCCC1	none
CCOc1ccccc1CN1CCC(N2CCN(c3ccccc3)CC2)CC1	none
Cc1cc(Br)ccc1NC(=O)C(=O)NC(C)C	none
CCCn1nnnc1SCC(=O)Nc1cccc(NC(C)=O)c1	GPR151 ag 5.2 | GPR151 confirm inactive | GPR119 ag inactive
Cc1c(CN2CCC(N3CCC(C(=O)NC4CC4)CC3)CC2)[nH]c2c(Cl)cccc12	none
COc1cc(NC(=O)Cc2nn(C)c(=O)c3ccccc23)cc(OC)c1OC	none
COc1cccc(OC)c1C(=O)Nc1ccc(Br)cn1	GPR151 ag 15 | GPR151 confirm inactive | GPR119 ag inactive
CCOc1cc(S(=O)(=O)NCC2CCCO2)ccc1Br (stereo unspecified)	none
Cn1cccc1Cc1nnc(SCC(=O)NCC2CCCO2)n1Cc1ccccc1 (stereo unspecified)	none
O=C(/C=C/c1ccco1)Nc1ccc(S(=O)(=O)N2CCCCC2)cc1	GPR151 ag 13 | GPR151 confirm inactive | GPR119 ag inactive
Cc1ccc(C(=O)Nc2ccc([N+](=O)[O-])cc2)c(Cl)c1	GPR151 ag 15 | GPR151 confirm inactive | GPR119 ag inactive
CC1=C(C(=O)O)N2C(=O)[C@@H](NC(=O)C(N)C3=CCC=CC3)[C@H]2SC1 (stereo partly specified)	GPR151 ag 8.4! | GPR151 confirm inactive | GPR119 ag inactive
O=C(NCc1ccc(Cl)cc1)C1C2C=CC3(CN(Cc4ccccc4)C(=O)C13)O2 (stereo unspecified)	GPR151 ag 5.1 | GPR151 confirm inactive | GPR119 ag inactive
CNC(=O)c1ccccc1Nc1cc(Nc2ncccn2)ncc1C(F)(F)F	none
Cc1c(Cc2ccccc2)c(=O)oc2cc3occ(-c4ccccc4)c3cc12	none
CCOc1cc(/C=C(/C#N)c2nc3cc(C)c(C)cc3[nH]2)ccc1OCC(N)=O	none
COc1ccc(/C=C2\C(=O)NC(=O)N(c3ccccc3OC)C2=O)cc1	GPR151 ag 4.9 | GPR151 confirm inactive | GPR119 ag inactive
COC(=O)c1cc(C)sc1NC(=S)N1CCCCCC1	GPR151 ag 8.7 | GPR151 confirm inactive | GPR119 ag inactive
CC(C)Oc1ccc(C(=O)NCCC(=O)O)cc1	none
COCCNC(=O)c1ccc(CN2CCC(Cc3ccccc3)CC2)cc1	GPR151 ag 5.0 | GPR151 confirm inactive | GPR119 ag inactive
CCOc1ccc(C(=O)C(C)Sc2nc(C)cc(=O)[nH]2)cc1 (stereo unspecified)	GPR151 ag 5.1 | GPR151 confirm inactive | GPR119 ag inactive
CC(C)c1ccc(NC(=O)C2C3C=CC4(O3)C2C(=O)N(CCCN2CCOCC2)C4C(=O)NC2CCCCC2)cc1 (stereo unspecified)	GPR151 ag 5.5 | GPR151 confirm inactive | GPR119 ag inactive
O=C(c1ccccc1Br)N1CCN(C2CCCCC2)CC1	none
Cc1cc(C(=O)N2CCC(CO)(CCOc3ccccc3)CC2)no1	none
CC(=O)c1ccc(NC(=O)c2cnn3c(C(F)(F)F)cc(-c4ccco4)nc23)cc1	GPR151 ag 6.8 | GPR151 confirm inactive | GPR119 ag inactive
CCn1c(C)cc(C=C2C(=O)c3ccccc3C2=O)c1C	TEAD-YAP block 66, GPR151 ag 8.2 | GPR151 confirm inactive | GPR119 ag inactive
CC(C)(C)C(=O)Nc1cccc(-c2nc3ncccc3o2)c1	none
Fc1ccc(C(CCCN2CCN3CCCC3C2)c2ccc(F)cc2)cc1 (stereo unspecified)	none
